# Records with an inconclusive call do not appear. Active and inactive are the calls of the source.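 The calls were made as follows, unless noted: active = aptamer binding inhibition above 30%, about 3 SD of noise from non-fluorescent compounds; inactive = inhibition at or below 30%.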
# Tests used:
# [1] = rapamycin-like changes in RPL19A-GFP expression – cell-based, S. cerevisiae, multiplex flow cytometry, primary screen (AID 1862; in the data active = percent of DMSO control GFP below about 86%;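 also: lower values mimic rapamycin by blocking the RPL19A rise seen in DMSO cells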); conditions: S. cerevisiae RPL19A-GFP strain, flow cytometry fluorescence, 3 h; at 10 µM; stronger effect = lower value
# [2] = TOR pathway GLN3 branch reporter MEP2-GFP changes – S. cerevisiae, multiplex flow cytometry, primary screen (AID 1867;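 active = GFP response, as percent of the DMSO control, above the screen-wide mean plus 3 SD, about 139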;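 also: median GFP channel fluorescence of barcode-gated MEP2-GFP cells measured by flow cytometry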); conditions: S. cerevisiae MEP2-GFP strain, 3 h, at 10 µM, stronger effect = higher value, 100% means same as DMSO wells
# [3] = TOR pathway RTG branch CIT2 reporter changes – S. cerevisiae, GFP fusion, multiplex flow cytometry, primary screen (AID 1870;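 active = percent response above a set limit, the screen-wide mean plus 3 SD, cut at about 130% in these data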;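 also: barcoded CIT2-GFP strain pooled with four other GFP strains with rapamycin as positive control; median GFP fluorescence per well over plate mean of DMSO wells so 100% = DMSO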); conditions: S. cerevisiae CIT2-GFP expression, 3 h, at 10 µM, stronger effect = higher value
# [4] = TOR pathway LAP4-GFP level changes – S. cerevisiae, multiplex flow cytometry, primary screen (AID 1873;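 active = GFP signal, as percent of the solvent control, above the screen mean plus 3 SD, about 149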); conditions: S. cerevisiae LAP4-GFP expression, 3 h, at 10 µM, stronger effect = higher value
# [5] = yeast AGP1-GFP level changes, GLN3 branch – cell-based, multiplex flow cytometry, S. cerevisiae, primary screen (AID 1887;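 active = GFP signal above the screen-wide mean plus 3 SD, that is over about 124.5% of the solvent control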;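 also: AGP1-GFP fusion strain of S. cerevisiae within a five-strain barcoded multiplex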); conditions: 3 h, at 10 µM, stronger effect = higher value
# [6] = reduced mouse 2C T cell binding to pMHC/ICAM-1 vesicles – MLPCN validation set, flow cytometry, LFA-1/ICAM-1 modulator project, pilot screen (AID 2523;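 active = response below a set limit, under 55% cells CD8-positive and vesicle-bound, and CD8 cells' 90th-percentile brightness under 279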;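 as to vesicle binding response: mean PE anti-B7-1 fluorescence of CD8+ cells relative to row control; 100% = QL9-loaded vesicles with DMSO vehicle in the same plate row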); conditions: 2C mouse CD8+ T cells, at 7 µM, stronger effect = lower value; double positive events: measured here: CD8+/vesicle+ event percentage
# [7] = biological target: Integrin beta-1 (Homo sapiens) + Integrin alpha-4 (Homo sapiens) (UniProt P13612+P05556); test: alpha4beta1 integrin LIBS antibody binding reduction – U937 cells, HUTS-21 mAb, flow cytometry, validation set, VLA-4 allosteric modulator project, pilot screen (AID 2674;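 active = inhibition above 50%, about 3 SD of the validation set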;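 also: antibody binding induced by the VLA-4 ligand LDV present at three times its Kd; 0% = LDV ligand with antibody and no compound and 100% = antibody without LDV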); conditions: HUTS-21 LIBS mAb binding, at 6.7 µM, stronger effect = higher value, binding induced by LDV ligand
# [8] = calorie-restriction mimetic ROS inhibitors, yeast – validation compound set, pilot screen (AID 2706;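 active = superoxide response below 65% of plate, a cut near 3 SD across the whole screen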;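 also: yeast exposed to compound for one week at 30 degrees C before staining; 100% = mean of all compound wells on the same plate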); conditions: S. cerevisiae aging, superoxide DHE fluorescence; at 10 µM, stronger effect = lower value
# [9] = biological target: Beta-adrenergic receptor kinase 1 (Homo sapiens) (UniProt P25098); test: GRK2 binders displacing RNA aptamer, biochemical, validation, human GRK2, bead flow cytometry (AID 488806); conditions: bead-bound GRK2, FAM-aptamer displacement, at 10 µM, stronger effect = higher value
# [10] = biological target: AP-2 complex subunit beta (Homo sapiens) (UniProt P63010); test: beta-arrestin/AP2 interaction blockers – biochemical, validation set, GST-AP2 beads, flow cytometry, pilot screen (AID 504541;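 active = inhibition above 54%, about 3 SD of non-fluorescent compounds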;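 also: AP2 carries R879A mutation and is captured from E. coli lysate; bead-bound FITC arrestin peptide fluorescence measuring arrestin peptide binding to AP2; 0% = DMSO wells and 100% = excess unlabeled arrestin peptide control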); conditions: FITC arrestin peptide, at 10 µM, stronger effect = higher value, AP2 beta2 appendage fragment, R879A mutant
# [11] = cytosolic pH regulators acting via V-ATPase – S. cerevisiae, pHLuorin, HTS validation (AID 504600; in the data active = response above about 15%;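 also: plate controls were DMSO for no effect and reference compound for full effect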); conditions: V-ATPase proton transport, at 10 µM, stronger effect = higher value
# [12] = system: anti-desmoglein-3 scFv antibody binding to human DSG3; test: blockers of pathogenic pemphigus antibody–desmoglein-3 binding – biochemical, validation compound set, bead-based, flow cytometry, pilot screen (AID 588368;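 active = binding below the plate cutoff, the plate median minus 3 SD, with a reading above zero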;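 also: signal is the median channel fluorescence of bead-bound GFP antibody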); conditions: Protein G beads, DSG3-Fc, scFv-GFP binding, at 10 µM, stronger effect = lower value
# [13] = Nile Red efflux blockade in pump-expressing yeast – validation compound set, multiplex, phenotypic, pilot screen (AID 588506;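 active = efflux inhibition above 0.42, the validation set average plus 4 SD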;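 also: Nile Red retained in cells so higher fluorescence means more efflux inhibition; 0 = negative control wells and 1 = enniatin B 25 µM full block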); conditions: S. cerevisiae pump-expressing triplex, Nile Red efflux flow cytometry; at 10 µM; stronger effect = higher value; the pumps come from Candida albicans
# [14] = biological target: ATP-binding cassette sub-family B member 6 (Homo sapiens) (UniProt Q9NP58); test: blockers of ABCB6-driven porphyrin uptake – K562-ABCB6 cells, flow cytometry, validation set, pilot screen (AID 588550;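 active = inhibition above the screen-wide mean plus 3 SD, about 51%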;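 also: 0% = DMSO wells and 100% = benzethonium chloride 70 µM positive control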); conditions: K562-ABCB6 porphyrin accumulation, 1 h, at 10 µM, stronger effect = higher value
# [15] = AML differentiation inducers, ER-HoxA9 marrow cells – cell-based, GFP/MAC1 double positive, flow cytometry, validation set, primary screen (AID 588685;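 active = differentiation response of at least 50%, scaled between solvent and reference control, from cells with both markers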;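 also: compound exposure lasts four days before antibody staining and flow analysis; 0% = DMSO wells and 100% = 5 µM fulvestrant positive control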); conditions: stronger effect = higher value, normalized: vehicle 0, fulvestrant 100
# Chain of Beta-adrenergic receptor kinase 1 (Homo sapiens) (P25098 whole entry, looked up): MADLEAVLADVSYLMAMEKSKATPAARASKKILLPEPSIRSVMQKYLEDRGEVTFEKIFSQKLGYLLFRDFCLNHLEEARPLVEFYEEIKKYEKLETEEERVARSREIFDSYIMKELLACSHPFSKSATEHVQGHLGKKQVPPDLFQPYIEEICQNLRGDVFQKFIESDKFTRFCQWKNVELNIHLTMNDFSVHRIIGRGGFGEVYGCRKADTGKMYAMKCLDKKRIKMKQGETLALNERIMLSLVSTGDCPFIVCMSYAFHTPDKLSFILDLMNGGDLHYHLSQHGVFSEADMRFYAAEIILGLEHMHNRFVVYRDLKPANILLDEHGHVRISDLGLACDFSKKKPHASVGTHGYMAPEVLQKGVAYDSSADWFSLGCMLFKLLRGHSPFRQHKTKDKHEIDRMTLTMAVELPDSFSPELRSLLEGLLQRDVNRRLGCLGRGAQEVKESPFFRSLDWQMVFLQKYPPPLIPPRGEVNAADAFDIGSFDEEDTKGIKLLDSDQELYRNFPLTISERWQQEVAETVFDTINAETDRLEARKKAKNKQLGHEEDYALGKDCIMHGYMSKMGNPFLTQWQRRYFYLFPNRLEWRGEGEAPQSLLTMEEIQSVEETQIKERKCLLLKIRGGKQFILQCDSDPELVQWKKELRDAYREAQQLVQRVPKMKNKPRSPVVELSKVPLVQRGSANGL
# Chain of AP-2 complex subunit beta (Homo sapiens) (P63010 whole entry, looked up, the tested form may be a part, one chain of several): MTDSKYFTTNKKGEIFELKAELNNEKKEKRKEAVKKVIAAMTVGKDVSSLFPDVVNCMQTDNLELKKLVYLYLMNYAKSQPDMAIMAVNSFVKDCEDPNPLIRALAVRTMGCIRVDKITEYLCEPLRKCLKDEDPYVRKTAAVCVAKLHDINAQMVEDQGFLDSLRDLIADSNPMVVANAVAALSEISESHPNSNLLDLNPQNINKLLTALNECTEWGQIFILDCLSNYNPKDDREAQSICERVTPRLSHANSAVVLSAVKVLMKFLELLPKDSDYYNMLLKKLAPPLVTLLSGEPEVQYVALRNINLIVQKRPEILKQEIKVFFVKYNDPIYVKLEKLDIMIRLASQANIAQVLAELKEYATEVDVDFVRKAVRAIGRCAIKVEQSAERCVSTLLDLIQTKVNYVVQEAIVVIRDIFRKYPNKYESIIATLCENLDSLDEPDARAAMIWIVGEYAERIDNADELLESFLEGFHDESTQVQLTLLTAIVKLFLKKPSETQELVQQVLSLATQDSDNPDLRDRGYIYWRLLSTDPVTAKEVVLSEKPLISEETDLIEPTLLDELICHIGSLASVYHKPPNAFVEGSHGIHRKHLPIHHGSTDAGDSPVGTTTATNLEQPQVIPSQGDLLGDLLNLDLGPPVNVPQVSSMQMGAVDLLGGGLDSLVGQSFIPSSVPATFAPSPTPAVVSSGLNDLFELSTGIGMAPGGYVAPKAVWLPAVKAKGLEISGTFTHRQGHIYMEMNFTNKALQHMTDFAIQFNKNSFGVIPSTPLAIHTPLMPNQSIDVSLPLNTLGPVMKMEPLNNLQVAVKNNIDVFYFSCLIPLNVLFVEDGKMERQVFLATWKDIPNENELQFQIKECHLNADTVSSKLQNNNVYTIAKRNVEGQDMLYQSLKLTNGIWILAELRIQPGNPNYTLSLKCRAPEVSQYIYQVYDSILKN
# Chain of ATP-binding cassette sub-family B member 6 (Homo sapiens) (Q9NP58 whole entry, looked up): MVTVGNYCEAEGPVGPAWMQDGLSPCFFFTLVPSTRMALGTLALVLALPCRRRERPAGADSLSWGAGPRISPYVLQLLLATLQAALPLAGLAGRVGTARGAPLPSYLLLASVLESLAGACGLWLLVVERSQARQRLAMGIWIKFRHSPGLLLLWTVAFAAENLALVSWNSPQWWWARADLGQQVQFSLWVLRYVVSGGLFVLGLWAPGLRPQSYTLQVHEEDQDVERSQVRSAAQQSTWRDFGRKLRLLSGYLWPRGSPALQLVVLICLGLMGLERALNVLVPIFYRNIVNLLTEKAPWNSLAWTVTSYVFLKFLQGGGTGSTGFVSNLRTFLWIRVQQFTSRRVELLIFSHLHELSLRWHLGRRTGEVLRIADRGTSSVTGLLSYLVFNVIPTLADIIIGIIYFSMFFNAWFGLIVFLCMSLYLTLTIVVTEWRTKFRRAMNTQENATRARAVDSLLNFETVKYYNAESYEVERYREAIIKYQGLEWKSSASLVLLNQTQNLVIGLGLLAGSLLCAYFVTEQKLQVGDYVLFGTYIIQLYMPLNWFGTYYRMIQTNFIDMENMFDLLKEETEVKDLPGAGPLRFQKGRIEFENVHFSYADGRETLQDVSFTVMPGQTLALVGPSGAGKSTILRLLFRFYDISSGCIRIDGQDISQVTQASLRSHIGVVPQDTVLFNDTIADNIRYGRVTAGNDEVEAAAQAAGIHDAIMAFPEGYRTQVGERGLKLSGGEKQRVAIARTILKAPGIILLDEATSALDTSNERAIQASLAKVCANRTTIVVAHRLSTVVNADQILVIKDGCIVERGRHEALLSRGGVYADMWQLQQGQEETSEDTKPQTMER
# Chain of Integrin beta-1 (Homo sapiens) + Integrin alpha-4 (Homo sapiens) (P05556 whole entry, looked up): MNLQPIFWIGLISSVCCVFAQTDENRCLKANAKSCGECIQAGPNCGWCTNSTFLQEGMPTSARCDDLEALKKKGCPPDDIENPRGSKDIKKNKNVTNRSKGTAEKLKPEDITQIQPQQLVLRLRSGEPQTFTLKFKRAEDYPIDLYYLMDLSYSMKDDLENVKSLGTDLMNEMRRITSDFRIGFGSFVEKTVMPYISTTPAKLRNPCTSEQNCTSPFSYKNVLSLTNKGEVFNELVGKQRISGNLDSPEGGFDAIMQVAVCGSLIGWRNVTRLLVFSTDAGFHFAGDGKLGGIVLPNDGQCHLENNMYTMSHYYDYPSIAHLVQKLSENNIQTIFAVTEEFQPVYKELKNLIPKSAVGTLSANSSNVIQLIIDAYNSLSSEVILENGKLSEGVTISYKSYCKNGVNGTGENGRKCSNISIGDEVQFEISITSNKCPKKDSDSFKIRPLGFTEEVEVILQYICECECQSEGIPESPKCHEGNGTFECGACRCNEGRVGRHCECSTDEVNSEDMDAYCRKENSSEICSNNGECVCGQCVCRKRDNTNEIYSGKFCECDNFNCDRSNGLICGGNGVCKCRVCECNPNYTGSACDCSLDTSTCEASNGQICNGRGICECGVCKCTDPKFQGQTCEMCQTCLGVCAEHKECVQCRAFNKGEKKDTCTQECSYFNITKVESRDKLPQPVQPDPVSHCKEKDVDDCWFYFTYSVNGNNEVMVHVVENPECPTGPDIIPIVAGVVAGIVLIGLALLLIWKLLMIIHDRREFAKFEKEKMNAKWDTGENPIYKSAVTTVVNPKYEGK
# Chain of Integrin beta-1 (Homo sapiens) + Integrin alpha-4 (Homo sapiens) (P13612 whole entry, looked up): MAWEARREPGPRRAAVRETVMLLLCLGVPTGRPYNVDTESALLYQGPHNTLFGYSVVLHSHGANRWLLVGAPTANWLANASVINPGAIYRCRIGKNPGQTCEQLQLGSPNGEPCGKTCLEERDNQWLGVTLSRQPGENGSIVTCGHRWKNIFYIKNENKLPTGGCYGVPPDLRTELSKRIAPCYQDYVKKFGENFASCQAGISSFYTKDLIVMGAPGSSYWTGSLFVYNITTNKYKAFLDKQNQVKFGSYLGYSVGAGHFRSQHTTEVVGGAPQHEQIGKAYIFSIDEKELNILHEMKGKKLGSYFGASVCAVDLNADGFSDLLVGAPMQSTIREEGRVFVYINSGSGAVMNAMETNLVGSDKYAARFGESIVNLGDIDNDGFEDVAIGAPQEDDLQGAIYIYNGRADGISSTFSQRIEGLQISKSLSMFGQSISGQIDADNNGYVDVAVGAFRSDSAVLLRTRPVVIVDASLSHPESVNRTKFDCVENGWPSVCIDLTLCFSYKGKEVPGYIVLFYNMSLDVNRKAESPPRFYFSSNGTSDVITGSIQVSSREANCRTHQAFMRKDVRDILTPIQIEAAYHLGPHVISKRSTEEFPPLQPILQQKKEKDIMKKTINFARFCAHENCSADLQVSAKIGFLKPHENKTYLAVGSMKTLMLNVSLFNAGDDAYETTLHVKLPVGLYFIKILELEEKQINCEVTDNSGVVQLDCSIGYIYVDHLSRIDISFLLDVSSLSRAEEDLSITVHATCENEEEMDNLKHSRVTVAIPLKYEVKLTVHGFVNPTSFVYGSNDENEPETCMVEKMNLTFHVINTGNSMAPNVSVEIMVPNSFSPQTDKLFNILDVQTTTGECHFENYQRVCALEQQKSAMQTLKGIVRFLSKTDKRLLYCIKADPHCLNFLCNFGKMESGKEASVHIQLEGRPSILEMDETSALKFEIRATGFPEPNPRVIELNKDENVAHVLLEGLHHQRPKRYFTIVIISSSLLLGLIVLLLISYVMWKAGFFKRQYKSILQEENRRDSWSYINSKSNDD
SMILES,percent of DMSO control GFP [1],GFP response vs DMSO [2],percent response of DMSO control [3],GFP response vs DMSO [4],"GFP response, % of DMSO [5]",double positive events [6],vesicle binding response [6],inhibition [7],superoxide response (% of plate) [8],aptamer binding inhibition [9],inhibition [10],response [11],binding (% of control) [12],efflux inhibition (fraction of control) [13],inhibition [14],differentiation response [15]
CCn1cc(C(=O)O)c(=O)c2cnc(N3CCNCC3)nc21,99.1% (inactive),99.9% (inactive),104% (inactive),91.3% (inactive),99.7% (inactive),61%,164% (inactive),7.22% (inactive),85.2% (inactive),0% (inactive),32.7% (inactive),-7.56% (inactive),99% (inactive),-0.31 (inactive),6% (inactive),-19.6% (inactive)
CC(=O)Nc1ccc(OS(=O)(=O)c2c(C)cc(C)cc2C)cc1,99% (inactive),92.8% (inactive),98.8% (inactive),96.4% (inactive),86.7% (inactive),47.1%,166% (inactive),10.9% (inactive),99.6% (inactive),-1% (inactive),-5.36% (inactive),0.9% (inactive),102% (inactive),-0.2 (inactive),8% (inactive),-18% (inactive)
COC(=O)CN1CC(=O)N(c2ccccc2)C1=S,101% (inactive),106% (inactive),97.9% (inactive),100% (inactive),95.8% (inactive),59.2%,171% (inactive),6.29% (inactive),97.2% (inactive),1% (inactive),9.42% (inactive),4.12% (inactive),106% (inactive),0.22 (inactive),-19% (inactive),6.26% (inactive)
Clc1ccc(OCCCN2CCCCC2)c(Br)c1,105% (inactive),95.9% (inactive),112% (inactive),88.3% (inactive),98.7% (inactive),57.1%,202% (inactive),4.42% (inactive),88.5% (inactive),-2% (inactive),-6.22% (inactive),0.07% (inactive),103% (inactive),-0.35 (inactive),7% (inactive),0% (inactive)
CC(C)NCC(O)COc1ccc(CCOCC2CC2)cc1 (stereo not given),103% (inactive),102% (inactive),109% (inactive),111% (inactive),108% (inactive),63.7%,215% (inactive),-10.5% (inactive),93.3% (inactive),-6% (inactive),-20.5% (inactive),9.7% (inactive),103% (inactive),0.03 (inactive),-3% (inactive),7.13% (inactive)
Cc1ccccc1OCCSc1nc2ncnc(N)c2[nH]1,97.3% (inactive),105% (inactive),104% (inactive),99.4% (inactive),103% (inactive),51.9%,163% (inactive),8.15% (inactive),97.8% (inactive),2% (inactive),-6.91% (inactive),3.1% (inactive),96.7% (inactive),0.06 (inactive),1% (inactive),-8.27% (inactive)
CCOC(=O)c1ccc2[nH]c(C)c(CCC(C)=O)c(=O)c2c1,102% (inactive),98.9% (inactive),109% (inactive),88.3% (inactive),97.9% (inactive),57.1%,228% (inactive),0.69% (inactive),91.5% (inactive),1% (inactive),1.85% (inactive),6.01% (inactive),108% (inactive),-0.12 (inactive),6% (inactive),-11.5% (inactive)
COC(=O)c1[nH]c2ccccc2c1NC(=O)CN1CCN(C/C=C/c2ccccc2)CC1,108% (inactive),106% (inactive),99.8% (inactive),88.3% (inactive),96.1% (inactive),55.6%,154% (inactive),-42.2% (inactive),98% (inactive),0% (inactive),3.15% (inactive),3.35% (inactive),108% (inactive),0.25 (inactive),8% (inactive),-13.1% (inactive)
Clc1ccccc1CN1CCc2sccc2C1,100% (inactive),104% (inactive),99.6% (inactive),118% (inactive),119% (inactive),64.6%,233% (inactive),6.55% (inactive),87.2% (inactive),-1% (inactive),59.3% (active),0.39% (inactive),102% (inactive),0 (inactive),0% (inactive),-4.99% (inactive)
O=C(O)CC(O)C(=O)O (stereo not given),101% (inactive),106% (inactive),103% (inactive),104% (inactive),99.6% (inactive),62.1%,146% (inactive),10.9% (inactive),95.8% (inactive),3% (inactive),1.04% (inactive),-1.46% (inactive),99.3% (inactive),0.1 (inactive),14% (inactive),1.41% (inactive)
